Source: article PMC5540273 (PLoS ONE, 2017)
Where “and” joins values, the source holds several entries; their conditions need not be identical. Equal entries are not always repeated. Where two headings read alike, the source gives them in different places.

Columns and labels:
IRAK3 = conditions: concentration: 1 μM, replicates: in singlicate; n = 1
IRAK4 = conditions: concentration: 1 μM, replicates: in singlicate; n = 1
ITK = conditions: concentration: 1 μM, replicates: in singlicate, n = 1
[1] = tested on: JAK1(JH1domain-catalytic); conditions: concentration: 1 μM, replicates: in singlicate, n = 1
[2] = tested on: JAK1(JH2domain-pseudokinase); conditions: concentration: 1 μM, replicates: in singlicate, n = 1
[3] = tested on: JAK2(JH1domain-catalytic); conditions: concentration: 1 μM, replicates: in singlicate, n = 1
[4] = tested on: JAK3(JH1domain-catalytic); conditions: concentration: 1 μM, replicates: in singlicate; n = 1
JNK1 = tested on: T1, JNK1; conditions: concentration: 1 μM, replicates: in singlicate, n = 1
T1 construct: gene MAPK8

JNK2 = tested on: T2, JNK2; conditions: concentration: 1 μM, replicates: in singlicate; n = 1
T2 construct: gene MAPK9

JNK3 = tested on: T3, JNK3; conditions: concentration: 1 μM, replicates: in singlicate; n = 1
T3 construct: gene MAPK10
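Note: KINOMEscan kinase panel screen.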

Compound	%Inh (IRAK3)	%Inh (IRAK4)	%Inh (ITK)	%Inh [1]	%Inh [2]	%Inh [3]	%Inh [4]	%Inh (JNK1)	%Inh (JNK2)	%Inh (JNK3)	%Inh (ITK; 1 µM)	%Inh ([1]; 1 µM)	%Inh ([2]; 1 µM)	%Inh ([3]; 1 µM)	%Inh (JNK1; 1 µM)
[2H]C([2H])(c1cccc(C(F)(F)F)c1C)n1ccn2c(=O)nc(N3CCOCC3)cc12 [GSK2336394]	0%	16%	17%	18%	0%	0%	0%	21%	23%	9%					
Cl.Nc1ncnc2occ(-c3ccc(NC(=O)Nc4cc(C(F)(F)F)ccc4F)cc3)c12 [SB-707548]	0%	3%	9%	50%	7%	59%	23%	9%	94.9%	12%					
CN1c2ccc(CNc3ccc(F)cc3)cc2-c2c(cnn2C)S1(=O)=O	0%	0%	0%	2%	20%	0%	0%	0%	0%	0%					
O=C1NC(=O)C(N2CCc3ccccc32)=C1c1cccc(Cl)c1 [SB-408010]	0%	0%	15%	14%	0%	0%	0%	41%	34%	29%					
Cc1ccc(NC(=O)c2ccnc(N3CCN(C)CC3)c2)cc1-c1ccc(C(=O)NCC2CC2)cc1 [GW775604]	0%	0%	0%	0%	27%	2%	0%	0%	0%	0%					
COc1ccc(CNC(=O)NC2CCN(c3ccnc(Nc4ccc(OC)cc4)n3)C2)cc1 (centres unmarked) [GSK1379727]	13%	4%	7%	16%	0%	20%	0%	32%	19%	9%					
c1ccc(-c2n[nH]cc2-c2ccnc3ccccc23)nc1 [GW271431]	0%	6%	14%	10%	0%	3%	0%	17%	33%	12%					
Fc1ccc(-c2ncn(CCCN3CCOCC3)c2-c2ccccn2)cc1 [SB-211742]	1%	0%	0%	0%	0%	0%	0%	20%	0%	0%					
COc1cc2c(cc1OC[C@@H](O)CO)ncc1c3ccc(C#N)cc3[nH]c21	67%	99.9%	13%	0%	11%	3%	59%	15%	0%	0%					
O=c1cc(N2CCOCC2)nc2n(Cc3cccc(F)c3)ccn12 [GSK2297430]	0%	1%	0%	8%	0%	2%	0%	21%	13%	0%					
Cl.Cl.Cl.Fc1ccc(-c2ncn(C3CCNCC3)c2-c2ccnc(Nc3ccccc3)n2)cc1 [SB-238039]	0%	0%					0%		100%	99.8%	5% and 14%	0% and 8%	15% and 0%	44% and 0%	97% and 96.3%
Nc1nccc(-c2c(-c3ccc(F)cc3)ncn2C2CCN(CC(F)(F)F)CC2)n1 [SB-236560]	0%	0%	0%	0%	0%	0%	29%	63%	91.3%	89%					
Cc1cccc(Cn2ccn3c(=O)cc(N4CCOCC4)nc23)c1 [GSK2297542]	20%	7%	24%	14%	0%	0%	0%	17%	31%	8%					
Cc1cccc(-c2nc(Nc3ccc4ncsc4c3)c3ccccc3n2)n1 [GW867588]	0%	0%	30%	0%	62%	0%	0%	2%	8%	0%					
O=C1Cc2cc(Nc3nc(NCc4cccc(S(=O)(=O)C(F)(F)F)c4)ncc3C(F)(F)F)ccc2N1	0%	22%	0%	28%	0%	7%	7%	9%	0%	0%					
COc1cc2c(cc1OCCN1CCN(C)CC1)ncc1c3ccc(C#N)cc3[nH]c21	84%	100%	38%	0%	60%	52%	93.4%	19%	0%	0%					
Cc1nnc(-c2ccc(C)c(-c3ccc(C(=O)Nc4ccc(NS(C)(=O)=O)cc4)cc3)c2)o1 [GW702865]	0%	0%	0%	9%	0%	0%	0%	0%	0%	0%					
